{
  "source": "PubChem BioAssay (EPA / NIEHS)",
  "note": "Active and inactive are the calls of the source. The calls were made as follows: active = hit-call score of the fitted dose curve at least 0.9, where 1 is the maximum; inactive = score below 0.9.",
  "data": [
    {"biological_target": "Hepatocyte nuclear factor 6 (Homo sapiens) (UniProt Q9UBC0)", "sequence (Q9UBC0 whole entry, looked up)": "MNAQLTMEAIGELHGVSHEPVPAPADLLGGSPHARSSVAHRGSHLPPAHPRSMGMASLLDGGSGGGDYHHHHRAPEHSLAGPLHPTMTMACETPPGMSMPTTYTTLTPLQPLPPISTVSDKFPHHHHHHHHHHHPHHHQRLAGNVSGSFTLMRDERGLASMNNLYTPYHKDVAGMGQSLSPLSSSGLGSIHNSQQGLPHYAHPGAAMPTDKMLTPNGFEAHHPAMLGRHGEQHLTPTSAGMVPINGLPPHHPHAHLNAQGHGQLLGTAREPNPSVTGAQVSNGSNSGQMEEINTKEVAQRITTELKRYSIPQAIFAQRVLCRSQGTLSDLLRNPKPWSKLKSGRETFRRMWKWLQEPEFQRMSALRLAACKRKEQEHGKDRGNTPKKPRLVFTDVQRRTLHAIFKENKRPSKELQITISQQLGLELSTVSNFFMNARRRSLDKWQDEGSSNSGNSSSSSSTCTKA", "experiment": "ATG_HNF6_CIS: Attagene CIS-FACTORIAL HepG2 Assay for human Hepatocyte Nuclear Factor 6 (HNF6) (AID 2282952)", "settings": "HepG2 Attagene cis-factorial HNF6 reporter transcription; actives raise or lower the signal", "protocol": "ATG_CIS is a cell-based, multiplexed-readout assay that uses HepG2, a human liver cell line, with measurements taken at 24 hours after chemical dosing in a 24-well plate.ATG_HNF6_CIS is one of 52 assay component(s) measured or calculated from the ATG_CIS assay. It is designed to make measurements of mRNA induction, a form of inducible reporter, as detected with fluorescence intensity signals by Reverse transcription polymerase chain reaction (RT-PCR) and Capillary electrophoresis technology.Data from the assay component ATG_HNF6_CIS was analyzed into 1 assay endpoint. This assay endpoint, ATG_HNF6_CIS, was analyzed with bidirectional fitting relative to DMSO as the negative control and baseline of activity. Using a type of inducible reporter, measures of mRNA for gain or loss-of-signal activity can be used to understand the reporter gene at the transcription factor-level as they relate to the gene ONECUT1. Furthermore, this assay endpoint can be referred to as a primary readout, because this assay has produced multiple assay endpoints where this one serves a reporter gene function. To generalize the intended target to other relatable targets, this assay endpoint is annotated to the dna binding intended target family, where the subfamily is homeobox protein.\nHuman liver HepG2 cells are transiently transfected with multiple reporter transcription units (MRTUs) in 6-well plates using FuGene 6 reagent (Roche; 3 ml FuGene/1 mg DNA). The MRTU constructs are regulated by a cis-regulating element (promoter). […] A major difference between the CIS and TRANS system is that in CIS activities of endogenous TFs are measured, whereas the TRANS assay evaluates changes in activities of exogenous, chimeric NR-Gal4 proteins. […] At the end of 24 hour incubation, total RNA was isolated using TriZol reagent (Invitrogen). The isolated RNA is then reverse-transcribed using oligo(dT) primer and Mo-MLV reverse transcriptase (Invitrogen) with DNAse I (Ambion) treatment for 30 min. The one-tenth of the produced cDNA was amplified by PCR using Taq DNA polymerase (Invitrogen) and two reporter sequence-specific primers. The PCR products were fluorescently labeled by primer extension with 6-arboxyfluorescein (6-FAM) 5'-labeled reporter sequence-specific primer (2 min at 95 C, 20 s at 68 C and 10 min at 72 C) and these products were digested with 5U of HpaI (New England Biolabs) for 2h at 37 C. The fragments were purified using Qiaquick PCR columns (Qiagen), analyzed on an ABI 3130xL genetic analyzer (Applied Biosystems) with peak positions identified by using a set of X-rhodamine (ROX)-labeled MapMarker1000 molecular weight standards (BioVentures). The raw capillary electrophoresis data was processed using Attagraph software (Attagene).", "values": [
      {"compound": "COc1cc(C=O)ccc1O", "outcome": "inactive"},
      {"compound": "Cc1ccc2ncccc2c1", "outcome": "inactive"},
      {"compound": "CNCc1cc(F)ccc1Oc1ccc(Cl)c(Cl)c1", "outcome": "inactive"},
      {"compound": "CCCCCCCCCCCC(=O)OC", "outcome": "inactive"},
      {"compound": "Nc1ccccc1N", "outcome": "inactive"},
      {"compound": "COCCOC[C@H](CC1(C(=O)NC2CCC(C(=O)O)CC2)CCCC1)C(=O)Oc1ccc2c(c1)CCC2", "note": "(stereo not given in full)", "outcome": "inactive"},
      {"compound": "O=C(OCCCCCOC(=O)c1ccccc1)c1ccccc1", "outcome": "inactive"},
      {"compound": "CC(=O)OC/C=C(\\C)CCC=C(C)C", "outcome": "inactive"},
      {"compound": "CC1=C(/C=C/C(C)=C/C=C/C(C)=C/CO)C(C)(C)CCC1", "AC50": "158 µM (active)"},
      {"compound": "Oc1ccc2c(c1)OC[C@@H](N1CCC(O)(c3ccc(F)cc3)CC1)[C@H]2O", "outcome": "inactive"},
      {"compound": "CC(C)(C)c1cc(O)c(C(C)(C)C)cc1O", "outcome": "inactive"},
      {"compound": "CC(=O)Oc1ccccc1C(=O)O", "outcome": "inactive"},
      {"compound": "FC(F)(F)C(F)(F)C(F)(F)C(F)(F)C(F)(F)C(F)(F)CCI", "outcome": "inactive"},
      {"compound": "CCCCCCOCCO", "outcome": "inactive"},
      {"compound": "c1cc(-c2ccncc2)ccn1", "outcome": "inactive"},
      {"compound": "CCCCCC(=O)O", "outcome": "inactive"},
      {"compound": "O=C(O)CCCCC(=O)O", "outcome": "inactive"},
      {"compound": "COc1ccc2c(c1)c(CC(=O)O)c(C)n2C(=O)c1ccc(Cl)cc1", "outcome": "inactive"},
      {"compound": "O=c1c(O)c(-c2ccc(O)c(O)c2)oc2cc(O)cc(O)c12", "outcome": "inactive"},
      {"compound": "CNC(=O)[C@H]1O[C@@H](n2cnc3c(NCc4cc(Cl)ccc4OCc4cc(C)no4)ncnc32)[C@H](O)[C@@H]1N", "outcome": "inactive"},
      {"compound": "Oc1ccc2ccccc2c1N=Nc1ccccc1", "outcome": "inactive"},
      {"compound": "Cc1nc(-c2ccc3c(c2)CCN(CCC2CCC(NC(=O)/C=C/c4ccc(F)cc4)CC2)CC3)no1", "note": "(stereo not given)", "outcome": "inactive"},
      {"compound": "CC=Cc1ccc(O)c(OC)c1", "outcome": "inactive"},
      {"compound": "Cc1nc(C)nc(N2C[C@@H](C)N(c3ccnc([C@@H](C)O)n3)[C@@H](C)C2)n1", "outcome": "inactive"},
      {"compound": "CCCc1cc(=O)[nH]c(=S)[nH]1", "outcome": "inactive"},
      {"compound": "CCCCCCCCCCCCCCCCCC(=O)O", "outcome": "inactive"},
      {"compound": "CCCCN(CCCC)CCCC", "outcome": "inactive"},
      {"compound": "CCCCCCCCCCCCCCCC", "outcome": "inactive"},
      {"compound": "CCNc1cccc(C)c1", "outcome": "inactive"},
      {"compound": "OC[C@@H](O)[C@@H](O)[C@H](O)[C@H](O)CO", "outcome": "inactive"},
      {"compound": "Cc1c(C(=O)O)c(O)cc2c1C(=O)c1c(O)c([C@@H]3O[C@H](CO)[C@@H](O)[C@H](O)[C@H]3O)c(O)c(O)c1C2=O", "outcome": "inactive"},
      {"compound": "CCCCCCCCCCC", "outcome": "inactive"},
      {"compound": "CCCCCCC(=O)OCC", "outcome": "inactive"},
      {"compound": "CCCCC(CC)COC(=O)CC(C(=O)OCC(CC)CCCC)S(=O)(=O)O", "note": "(stereo not given)", "outcome": "inactive"},
      {"compound": "COC(=O)c1ccc(O)cc1", "outcome": "inactive"},
      {"compound": "CN[C@H]1CC[C@@H](c2ccc(Cl)c(Cl)c2)c2ccc(S(N)(=O)=O)cc21", "outcome": "inactive"},
      {"compound": "Clc1cc(Cl)c(Cl)cc1Cl", "outcome": "inactive"},
      {"compound": "CCOc1ccc2c(c1)C(C)=CC(C)(C)N2", "outcome": "inactive"},
      {"compound": "CCCCCCCCCCCCCO", "outcome": "inactive"},
      {"compound": "O=c1[nH]cc(F)c(=O)[nH]1", "outcome": "inactive"}
    ]}
  ]
}
